# Rows were chosen to be rich in hits. Some 19% of all compounds tested hit in one or more screens of this group.
# AMA1 RON2 block = inhibitors of Plasmodium falciparum AMA1-RON2 interaction; AID 720542; AlphaScreen AMA1-biotinylated RON2 peptide binding; Potency, µM (titrated, usually from 58.2 µM), actives largely listed as inhibitors; 0.2% of 360,000 active; further: nearly all actives have a fitted effect of over 45% in size
#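 AMA1 (3D7) with his tag at 25 nM final met compounds first, then biotinylated RON2 peptide at 25 nM; detection used donor plus acceptor beads, 10 µg/mL apiece, read by AlphaScreen after 30 min at room temperature.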
# SARS PLP yeast = inhibitors of SARS-CoV papain-like protease in yeast; S. cerevisiae expressing SARS-CoV PLpro, growth rescue; 0.19% of 330,000 active; Potency, µM (titrated, usually from 32.9 µM), hits mostly activators; calls by dose curve; further: nearly all actives have a fitted effect of over 55% in size
# Shiga toxin inh = inhibitors of Shiga toxin in Vero cells; 9.2% of 290,000 active; inhibition, % at 38.7 µM; Vero cells, Shiga toxin protein synthesis inhibition reporter; in the data active means inhibition mostly above about 28%, no sharp cut-off; inactive means mostly below about 43%
# Pf growth 96h = inhibits malaria parasite growth, 96 h. P. falciparum luciferase reporter growth, 96 h. Potency, µM (series often up to 28.7 µM), hits mostly inhibitors. 6.9% of 320,000 active. AID 504834
#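 Infected RBCs, 2% Hct / 0.05% parasitemia final; luciferase-reporter P. falciparum; cpd 96 h, 37 C, 5% CO2; luciferase detection reagent; luminescence.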
# Pf growth 48h = P. falciparum growth inhibition at 48 hours (one generation). P. falciparum luciferase growth in erythrocytes, 48 h. Potency, µM (doses to about 28.7 µM), hits mostly inhibitors. 5.9% of 310,000 active
#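 Growth was read as firefly luciferase luminescence after a 48 h, 37 C, 5% CO2 exposure of compounds to reporter-bearing P. falciparum cultures (0.1% parasitemia, 2% hematocrit final) in Albumax-supplemented RPMI 1640.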
# CHX counter = affects cycloheximide protein synthesis inhibition readout, counter-screen; 12% of 300,000 active; cell reporter, cycloheximide protein synthesis inhibition counterscreen; max response, %; AID 2314; in the data active means max response mostly above about 13%, no sharp cut-off; inactive means mostly below about 14%; further: read at 38.3 µM for the half of the compounds with a filed dose
# Numbers stand for hits; . = inactive; ? = inconclusive; / = no result given; + = active, no number; [ ] = another dose, or the depositor's remark. Unless noted, the call rests on the fitted dose curve; in most records, active means well fitted curve in the direction sought with a large enough effect; inconclusive means small, poorly fitted or top-dose-only effect, or another doubt; inactive means no such curve, though single readings can be large; an effect the other way counts as inactive or inconclusive.
SMILES,AMA1 RON2 block,SARS PLP yeast,Shiga toxin inh,Pf growth 96h,Pf growth 48h,CHX counter
CCCn1c(N2CCN(Cc3cccc(C)c3)CC2)nc2c1c(=O)[nH]c(=O)n2C,.,.,.,1.9µM,/,.
Fc1ccc(NC(=S)Nc2cc(Cl)ccc2Cl)cc1,.,.,.,.,.,.
O=C(Nc1ccccc1)c1ccccc1I,/,/,42,/,/,31
O=S(=O)(c1ccccc1)N1N=C(c2cccs2)CC1c1ccc(F)cc1 (configuration not stated),.,.,.,9.28µM,?,.
O=C(OCc1cn([C@@H]2CN(Cc3cccs3)[C@@H](c3ccc(Cl)cc3)C[C@H]2O)nn1)c1ccccc1,.,/,/,/,/,/
COc1ccc(CN2C(=O)c3cccnc3C2=O)cc1S(=O)(=O)N(C)c1ccc(C)cc1,.,.,.,.,.,.
COc1ccc(NC(=O)CN(C)CC(=O)Nc2sc3c(c2C#N)CCC3)cc1,.,.,/,9.28µM,?,/
COc1ccc2nc(NC(=O)C34CC5CC(CC(NC(C)=O)(C5)C3)C4)sc2c1,.,.,45,.,.,49
CC(C)(C)c1ccc(OCC(=O)Nc2ccncc2)cc1,.,.,.,.,.,.
Cn1cnnc1SCC(=O)NC1CCCN(Cc2ccccc2F)C1 (configuration not stated),.,.,.,?,.,.
CCCn1c(C2CCCN2c2nc(-c3cccc(Br)c3)cs2)nc2ccccc21 (configuration not stated),.,.,.,1.85µM,?,.
CCCC/C(=N\NC(=O)c1ccc(Br)o1)c1ccccc1,.,.,46.0,?,?,31.6
O=C(C1CCC1)N1CCC(c2nc3c(nnn3Cc3c(F)cccc3Cl)c(=O)[nH]2)CC1,.,.,.,.,13µM,.
CC(=O)Nc1ccc(SCC(c2ccccc2)N2CCN(CCc3ccccc3)CCC2=O)cc1 (configuration not stated),/,/,.,/,/,.
CCn1cc(C(=O)O)c(=O)c2cnc(N3CCN(C(=S)NC(=O)c4ccc(OC)cc4)CC3)nc21,.,.,.,.,.,.
O=C(Nc1nccs1)C1CC2CCC1C2 (configuration not stated),.,.,.,.,.,.
COc1ccc(C2C3=C(CC(C)(C)CC3=O)Oc3ncn(Cc4ccccc4)c(=N)c32)cc1 (configuration not stated),?,.,.,13µM,/,.
Clc1ccc2nc(-c3ccc4c(c3)OCO4)cn2c1,.,.,76,.,.,35
CCOC(=O)c1cnc2c(C)cccc2c1NCc1ccco1,.,.,37,?,?,24
CC(C)(C)NC(=O)CN(Cc1ccc2c(c1)OCO2)C(=O)CNS(=O)(=O)c1ccccc1,.,.,.,?,.,.
Cc1cccc(NC(=O)c2cc(-c3cccnc3)nc3c(C)cccc23)n1,.,.,.,4.7µM,.,.
Cc1ccc(OCC(=O)Nc2sc3c(c2C#N)CCC3)cc1,.,.,122.0,.,.,53.0
O=S(=O)(Nc1ccc2c(c1)OCO2)c1ccccc1,.,.,.,/,.,.
O=C(COc1ccc(Br)cc1)N1CCCCCC1,?,.,.,.,/,14.4
COc1ccc(O[C@H]2C=C[C@@H](c3ccccc3)O[C@@H]2COC(=O)CC/C(C)=N/O[C@@H](C)CN2CCCCc3nc(C)c(C)cc32)cc1,/,.,.,8.28µM,5.86µM,.
SMILES,AMA1 RON2 block,SARS PLP yeast,Shiga toxin inh,Pf growth 96h,Pf growth 48h,CHX counter
COc1ccc(C2Cc3ccccc3C(=O)O2)cc1 (configuration not stated),.,.,+,.,.,.
O=C1/C(=C/c2ccccc2)Nc2ccccc21,.,.,.,3.7µM,?,.
CCS(=O)(=O)Nc1cccc(C2=NN(S(=O)(=O)c3ccc(C)cc3)C(c3cccs3)C2)c1 (configuration not stated),.,.,.,.,?,.
CCCOc1cccc(C(=O)Nc2ccc(CN3CCOCC3)cc2)c1,.,.,.,?,.,.
O=C(CN1CCN(c2ccc(F)cc2)CC1)Nc1nccs1,.,.,.,.,.[0.00184 µM],.
CCOc1ccc(N(CC(=O)Nc2ccccc2)S(C)(=O)=O)cc1,.,.,50.2,.,.,18.6
CCOC(=O)N1CCC(=NNc2nc(C)cc(=O)[nH]2)CC1,.,.,41.9,?,.,.
Cc1ccc(C2=CSC3=NCCN23)c(C)c1,.,.,.,?,?,.
CCSc1nc2sc3c(c2c(=O)n1-c1ccccc1)CCN(C)C3,.,.,/,.,3.3µM,.
Cc1ccc[n+](CC(=O)Nc2cc(C(F)(F)F)ccc2N2CCOCC2)c1,.,.,.,?,2.08µM,.
CCCC/C=C1\CCc2c([nH]c3ccccc23)C1=O,.,.,57.0,.,.,32.2
CCc1ccccc1C1=CC(=O)C[C@H](c2ccc(OC)cc2)C1,.,.,/,/,/,/
Cc1ccccc1Cn1c(=N)n(CC(=O)c2ccco2)c2ccccc21,.,.,.,14.7µM,?,.
COc1ccc(C(=S)N2CCC(C(N)=O)CC2)cc1Br,.,.,.,.,.,.
Cc1nc(NCCCN2CCOCC2)c2cnn(-c3ccccc3)c2n1,.,/,/,/,/,/
Cn1cc(C=CC(=O)O)c2nccnc21,.,/,/,/,/,/
c1ccc2c(c1)[nH]c1c(N3CCC4(CC3)OCCO4)ncnc12,.,.,.,?,/,.
COc1ccc(CN(C(=O)CSc2nnc(-c3ccccc3C)o2)c2ccc(F)cc2)cc1,.,.,.,.,?,.
COCCCN1C(=O)c2ccc(C(=O)Nc3cccc(OC)c3)cc2C1=O,.,.,53.4,.,.,37.2
O=S(=O)(NC(=NCc1ccccc1)c1ccc(F)cc1)c1ccc(Cl)cc1,.,.,.,.,.,.
O=C(NCC(=O)N(c1cnc2ccccc2c1)C(C(=O)NC1CCCC1)c1ccncc1)c1ccco1 (configuration not stated),.,.,.,.,.,15
CC1CC(NS(=O)(=O)c2cccs2)CC(C)(C)C1 (configuration not stated),.,.[6.58 µM],.,.,/,.
O=c1oc2ccccc2c(NC2CCCCC2)c1NS(=O)(=O)c1ccc(Br)cc1,.,.,.,10µM,.,.
COc1ccc(C(=O)O/N=C(\C)c2ccccc2)cc1,.,.,.,.[5.75 µM],.,.

# Screens: PubChem BioAssay, National Center for Advancing Translational Sciences (NCATS)
